HSP90 inh: blocks HSP90-mediated luciferase refolding in reticulocyte lysate; hit rate 0.91% among 290,000; Rabbit reticulocyte lysate, luciferase refolding luminescence, 3 h; inhibition, % at 5.6 µM;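 active = inhibition above the screen-wide mean plus 3 SD, computed separately per campaign, cut at about 16% in these data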;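 also: inhibitors lower the luminescence because luciferase stays unfolded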
MPTP inh: inhibitors of mitochondrial permeability transition pore | isolated mouse mitochondria, Ca2+ swelling absorbance, 30 min | inhibition, % at 10 µM | hit rate 1.4% among 360,000 | AID 602449;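 active = inhibition of 50% or more, scaled per plate between neutral and stimulator controls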
HSF-1 act: increases HSF-1 driven luciferase reporter signal; AID 504408; NIH3T3-HGL HSF-1 luciferase reporter, MG132, 8 h; 100% = twice DMSO control signal; activation, % at 9 µM; hit rate 1.7% among 300,000;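 active = mean replicate activation of at least 50% with a set share of replicates each reaching 50%; inconclusive = only one of those two conditions met; inactive = mean below 50% and too few replicates reaching it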
HSF1 inh: HSF1 inhibition; NIH3T3-HGL HSE-luciferase, MG132-induced, luminescence 8 h; stronger effect = lower value; activity change, negative = inhibition, % at 7.5 µM (by protocol); hit rate 0.77% among 300,000;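 active = more than half of replicate wells show activity change below -50%, luminescence cut by over half; inconclusive = some wells, but at most half, below -50%; inactive = no replicate well below -50%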;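 also: luciferase reports HSF-1 transcriptional activity via heat shock element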
dFosB activator: mouse delta FosB homodimer activation. hit rate 0.99% among 340,000. AID 493131. activation, % at 25 µM. purified delta FosB, TAMRA-CDK5 oligo fluorescence polarization; percent of positive-control signal above neutral wells. P13346;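 active = mean activation above about 17%, with every replicate also reaching it, limit read from the data, passing the limit was not always enough; inconclusive = only one of the two conditions met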
Target sequence (P13346 whole entry, looked up): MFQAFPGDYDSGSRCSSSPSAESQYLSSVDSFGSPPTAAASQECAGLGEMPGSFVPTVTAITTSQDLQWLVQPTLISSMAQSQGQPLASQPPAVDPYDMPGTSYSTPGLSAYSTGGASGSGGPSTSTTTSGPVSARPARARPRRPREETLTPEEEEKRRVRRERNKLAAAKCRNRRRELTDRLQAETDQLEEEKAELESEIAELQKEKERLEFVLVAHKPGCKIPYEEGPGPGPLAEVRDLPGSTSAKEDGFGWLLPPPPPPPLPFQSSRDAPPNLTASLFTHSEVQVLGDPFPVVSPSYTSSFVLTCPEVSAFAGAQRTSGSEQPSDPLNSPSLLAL
Platelet DG rel: modulates dense granule release in human platelets. hit rate 0.22% among 300,000. inhibition, %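 (compounds screened at 7.5 µM in platelet-rich plasma)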. human platelet-rich plasma, SFLLRN dense granule ATP release, luminescence;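 active = mean replicate score, as percent of positive control, at or above 50; inconclusive = mean below 50 but at least one replicate at or above 50; inactive = mean and every replicate below 50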
Each line names hits and unclear results; the compound was inactive in the other large screens. An excerpt weighted towards active compounds, which were near 4.9% of everything screened.

Cc1cc(N/N=C/c2ccccc2)nc(NCc2ccccc2)n1	dFosB activator 38
CC(=O)c1csc(COc2ccc(Cl)cc2)n1	HSF-1 act 61.2
Cc1ccc(Cc2c(-c3ccccc3)nc3cc(C)c(Br)c(C)n23)cc1	none (no result: HSP90 inh, HSF-1 act, HSF1 inh, dFosB activator, Platelet DG rel)
CCc1nc2c(OCCOc3ccc(F)cc3)cccn2c1N(C)C(=O)CC(C)C	none (no result: HSP90 inh, HSF-1 act, HSF1 inh, dFosB activator, Platelet DG rel)
CCCCNC(=O)Nc1ncn[nH]1	none
CCN(CC)CCOC(=O)c1ccc(N/C=C(/C#N)c2nc(-c3cc4ccccc4oc3=O)cs2)cc1	dFosB activator 39
Cc1csc(=O)n1CCC(=O)OCC(=O)NNC(=O)c1ccccc1	none (no result: HSP90 inh)
Oc1ccccc1/C=N/Nc1nccnc1Cl	none
CC1CC(C)CN(C(=O)COC(=O)CCCN2C(=O)c3cccc4cccc(c34)C2=O)C1 (stereo not drawn)	none
CCOc1ccccc1C(=O)Nc1c[nH]c(=O)[nH]c1=O	Platelet DG rel 88
CC(C)CC(=O)NC(NCC1CCCO1)C(Cl)(Cl)Cl (stereo not drawn)	none
O=C(CN1CCCC1)Nc1c2c(cc3c1CCC3)CCC2	HSF1 inh -64
O=S(=O)(c1ccc2c(c1)C(=NO)c1cc(S(=O)(=O)N3CCCCC3)ccc1-2)N1CCCCC1	HSF1 inh -94
Cc1c(/C(O)=C2\C(=O)C(=O)N(CCCN(C)C)C2c2ccccc2)cnn1-c1ccccc1 (stereo not drawn)	HSP90 inh 42 (no result: HSF-1 act, HSF1 inh, Platelet DG rel)
CCc1cccc(CC)c1NC(=S)NCc1nc2ccccc2[nH]1	none
O=C(O)c1ccc(/C=N/Nc2ccc(C(F)(F)F)cn2)cc1	HSF-1 act 52
Fc1ccc(Cn2ccc(-c3cnc(-c4ccccc4)s3)n2)cc1	HSF-1 act 62
Cc1[nH]c2ccccc2c1C(=O)CSc1ccc(Cl)cc1	HSF-1 act 54
Cc1cc(-c2csc(N)n2)c(C)n1-c1ccc(Cl)c(Cl)c1	none
O=C(c1cc(Cl)cc(Cl)c1)N1CCC2CC1c1cc(N3CCCCC3)ccc12 (stereo not drawn)	none (no result: HSP90 inh, HSF-1 act, HSF1 inh, dFosB activator, Platelet DG rel)
Oc1ccccc1OCc1nc2ccccc2s1	HSF-1 act 74
COc1cccc(C(=O)Nc2ccc3c(c2)OC[C@H](C)N(CCc2ccccc2)C[C@@H](C)[C@@H](OC)CN(C)C3=O)c1	none (no result: HSP90 inh, HSF-1 act, HSF1 inh, dFosB activator, Platelet DG rel)
Oc1ccc(Cl)cc1Nc1nc(NCC2CCCO2)c2ccccc2n1 (stereo not drawn)	dFosB activator 44 (no result: HSP90 inh)
C[C@]12c3[nH]c4cc(-c5ccco5)ccc4c3CCN1C(=O)[C@@H](CC(=O)NCc1ccco1)C[C@@H]2C(=O)N1CCOCC1	none (no result: HSP90 inh, HSF-1 act, HSF1 inh, Platelet DG rel)
COc1cccc(CNc2ncc(Br)cc2Br)c1O	HSF-1 act 138
CCOC(=O)C1(CCOC)CCN(C(=O)c2ccc(CSC)o2)CC1	none
Cc1ccc2nc(-c3ccccc3)cc(C(=O)N3CCN(c4ccccc4O)CC3)c2c1	none (no result: HSP90 inh)
COc1ccc(-c2nn(-c3ccccc3)cc2C(=O)O)cc1OC	none
Oc1ccc2ccccc2c1CN1CCN(c2ccccc2)CC1	HSF-1 act 375
Cc1ccc(C2=NCCn3c2c2ccc(C(F)(F)F)cc2[n+]3[O-])cc1	HSF1 inh -55 (no result: HSP90 inh)
COc1cccc(OCCn2cc(C(=O)c3ccco3)c3ccccc32)c1	none
C=CCN(C(=O)CSc1nc2c(sc3ccccc32)c(=O)n1CCN(CC)CC)c1ccccc1	none
CCOC(=O)c1c(-c2ccc(C)o2)csc1NC(=O)COC(=O)c1ccc(NC(N)=O)cc1	HSF-1 act 74
CC(NC(=O)CN1C(=O)NC2(CCCCCCC2)C1=O)c1ccccc1 (stereo not drawn)	none (no result: HSP90 inh, HSF-1 act, HSF1 inh, Platelet DG rel)
CCOC(=O)N1CCN(CCC(=O)c2ccc(Br)cc2)CC1	none
CCCCC(=O)NC(c1ccc(N(C)C)cc1)c1ccc2cccnc2c1O (stereo not drawn)	HSP90 inh 19
CC1(C)CC(=O)c2ccc(OCc3ccc([N+](=O)[O-])cc3)cc2O1	HSF-1 act 70
c1ccc2sc(Sc3ncnc4sccc34)nc2c1	HSF-1 act 329
COc1ccc(CCC(=O)NCC(=O)OCc2ccccc2)cc1	none
OC1CCN(Cc2cccc(Oc3ccccc3)c2)CC1	HSF1 inh -51
Cc1ccc(Nc2nnc(SCC(=O)Nc3cccc(S(=O)(=O)NC4=NCCCCC4)c3)s2)cc1	HSF-1 act 86
c1cc2c3c(cccc3c1)NC1(CCCCCC1)N2	dFosB activator 22.5
Cc1nc(SCC(=O)Nc2nccs2)c(C#N)c(C)c1C	none (no result: HSP90 inh, HSF-1 act, HSF1 inh, Platelet DG rel)
Cc1ccc2nc(SCC(=O)Nc3cccc(S(=O)(=O)NC4=NCCCCC4)c3)[nH]c2c1	HSF-1 act 112
CCc1ccc(Nc2nnc(SCC(=O)Nc3cccc(S(=O)(=O)NC4=NCCCCC4)c3)s2)cc1	HSF-1 act 55
Brc1ccc(-n2cnc(-c3ccccc3)c2)cc1	HSF-1 act 77.5 (no result: Platelet DG rel)
COC(=O)Cn1cnc2c(cnn2-c2ccccc2)c1=O	none
COc1cc(OC)c2c(OC)cccc2n1	none
Cc1c(C(=O)/C=C/c2cccs2)oc2ccc(F)cc12	HSF-1 act 106.0
CN(CC(=O)NCc1ccc(F)cc1)CC(=O)Nc1ccc(Cl)c(C(F)(F)F)c1	none
COc1cccc(N2CCN(C(=O)c3ccc4nc(N5CCCCC5)sc4c3)CC2)c1	HSP90 inh 59.4
Cc1ccc(OCC(=O)NNC(=O)c2ccc(NC(=O)C3CC3)cc2)c(C)c1	dFosB activator 34
CS(=O)(=O)N(CC(=O)NCCSCc1ccccc1)c1ccccc1F	none
O=C(Nc1ccccc1F)c1c[nH]c(=O)[nH]c1=O	Platelet DG rel 66
Cc1cc(C)nc(N/N=C/C2=C(N3CCOCC3)C(=C\c3ccc(Cl)cc3)/CC2)n1	none
CN1C(=O)C(C)(C)c2cc(S(=O)(=O)N3CCC(C(=O)NCc4ccc(Cl)cc4)CC3)ccc21	HSF-1 act 66
O=C(Nc1cccc2nsnc12)c1cc2c(cc1Cl)Sc1nccn1S2(=O)=O	none (no result: HSP90 inh, HSF-1 act, HSF1 inh, Platelet DG rel)
COc1cc(SC)ccc1C(=O)Nc1ncc(Cl)cc1Cl	HSF-1 act 63.0
Cc1c(C=C(C#N)c2ccc([N+](=O)[O-])cc2)c(=O)n(-c2ccccc2)n1C	none (no result: HSP90 inh, HSF-1 act, HSF1 inh, Platelet DG rel)
Cc1ccc(CN(C)C(=O)C2CCC(=O)N(CCc3ccccc3)C2)o1 (stereo not drawn)	HSF-1 act 195
COc1cc(-n2c(C)nc3ncn(-c4ccccc4)c3c2=O)cc(OC)c1OC	none (no result: HSP90 inh, HSF-1 act, HSF1 inh, dFosB activator, Platelet DG rel)
Oc1ccc2ccccc2c1C=Nc1ccccc1-c1nc2ccccc2[nH]1	HSF-1 act 59
CC(=O)Nc1ccc(SCC(=O)N2CCN(S(=O)(=O)c3ccccc3)CC2)cc1	HSF1 inh -57.2
O=C1OC(c2ccc(O)cc2)(c2ccccc2O)c2ccccc21 (stereo not drawn)	none (no result: HSP90 inh, HSF-1 act, HSF1 inh, Platelet DG rel)
Cc1ccc(OCC(O)Cn2c(=N)n(Cc3ccccc3)c3ccccc32)cc1 (stereo not drawn)	none
